Screening results from PubChem BioAssay.
D2 antagonist = D2 dopamine receptor (human) antagonism; P14416; HEK293 TREx D2 cells, calcium flux, dopamine EC80; inhibition, % at 10 µM; 340,000 compounds, 2% hits; AID 485344; in the data active = inhibition above about 30%; inactive = below that, where a call was filed; also: 0% is about no effect
Target sequence (P14416 whole entry, looked up): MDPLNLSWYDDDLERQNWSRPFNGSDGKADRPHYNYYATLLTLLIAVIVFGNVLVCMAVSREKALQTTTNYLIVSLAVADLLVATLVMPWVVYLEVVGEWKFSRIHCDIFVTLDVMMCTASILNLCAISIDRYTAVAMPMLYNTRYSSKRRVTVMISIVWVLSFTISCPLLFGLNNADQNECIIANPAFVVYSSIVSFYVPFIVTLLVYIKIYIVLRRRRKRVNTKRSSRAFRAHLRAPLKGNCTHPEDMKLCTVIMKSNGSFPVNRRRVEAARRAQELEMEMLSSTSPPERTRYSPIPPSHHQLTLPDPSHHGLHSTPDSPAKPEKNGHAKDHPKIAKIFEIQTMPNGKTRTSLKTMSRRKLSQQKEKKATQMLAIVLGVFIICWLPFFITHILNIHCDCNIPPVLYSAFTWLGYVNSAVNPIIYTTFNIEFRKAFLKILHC
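Measurement of antagonist activity uses fluorescent calcium dye in inducible HEK293 T-REx D2 cells: 10 s baseline, compound addition with 180 s read, EC80 dopamine addition with a further 180 s read.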
D2 ag-1 = agonists of human D2 dopamine receptor (beta-arrestin); P14416; 360,000 compounds, 0.084% hits; activation, % (test concentration not listed); DiscoveRx PathHunter D2 beta-arrestin, luminescence, 90 min; 100% = 57 uM dopamine signal; in the data active = activation above about 40%; inconclusive = between about 15% and that limit
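DiscoveRx PathHunter D2 beta-arrestin cells (2,100/well) attached overnight, then compound-stimulated 90 min at 37 C in HBSS/10 mM HEPES/0.1% Tween-20 buffer; beta-galactosidase complementation read by luminescence after 1 h at ambient temperature. Dopamine 57 uM final (EC100) as control.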
D2 PAM-1 = positive allosteric modulators of human D2 dopamine receptor; DiscoveRx D2 beta-arrestin cells, luminescence, 90 min; 100% = 57 uM dopamine signal; potentiation, % (no concentration beside the values); 360,000 compounds, 0.23% hits; in the data active = potentiation above about 50%; inconclusive = mostly about 30% to 49%
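PathHunter beta-arrestin assay in DiscoveRx D2 cells. Compounds were added with an EC20 of dopamine (50 nM final) for 90 min at 37 deg C. Luminescence was read 1 h after detection reagent, with 57 uM dopamine as the EC100 control.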
D2 ag-2 = agonists of human D2 dopamine receptor | HEK293 T-REx D2 cells, calcium flux agonist mode | activation, % at 2 µM | 340,000 compounds, 0.53% hits | AID 485358;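 active = activation over 3 SD above normal in the single-dose calcium agonist read, cut at about 30% in these data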; also: 0% is about no effect
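Tetracycline-induced HEK293 Trex cells with D2 receptor force-coupled to calcium signaling, plated overnight at 30 C and loaded with no-wash calcium dye. Calcium flux read kinetically for 180 s after compound addition; responses flag agonists.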
D2 PAM-2 = D2 dopamine receptor (human) potentiation. P14416. 340,000 compounds, 0.34% hits. potentiation, % at 10 µM. HEK293 T-REx D2, calcium flux, EC20 dopamine potentiation;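 active = potentiation over 3 SD above the plate norm, cut at about 30% in these data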; also: 0% is about no effect
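Cells plated with tetracycline inducer and held overnight at 30 C; calcium dye loaded 30–90 min at room temperature; baseline taken, compound added and read 180 s; EC20 dopamine then added and read 180 s.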
Starred values were filed as active, the others as inactive; ? = inconclusive; / = no result shown. Most compounds without a hit are left out; they make up all but 2.4% or so of the library.

SMILES | D2 antagonist | D2 ag-1 | D2 PAM-1 | D2 ag-2 | D2 PAM-2
COc1cc(-c2noc(-c3ccc(NCc4cccnc4)c([N+](=O)[O-])c3)n2)cc(OC)c1OC | / | / | / | -1 | -7
O=C(NCCN1CCc2ccccc2C1)C1CCN(S(=O)(=O)N2CCCCC2)CC1 | -4 | 2 | -6 | 34* | -10
O=C(OCCN1C(=O)c2cccc3c(N4CCOCC4)ccc(c23)C1=O)c1cccc(Cl)c1 | 35* | 2 | -29 | 74* | -18
CC(NC(=O)c1cccc(S(=O)(=O)N(C)C)c1)C1CC2CCC1C2 (stereo unspecified) | -13 | -2 | -8 | -2 | 3
CCOC(=O)c1c(C)c(-c2ccccc2)n(CC(=O)NCCc2cccc(C)c2)c1C | / | / | / | 0 | /
COc1ccc(Nc2c3c(nc4ccc(NC(=O)c5cc(Cl)ccc5OC)cc24)CCCC3)cc1OC | / | / | / | / | -3
COc1ccc(NC(=O)CCCn2nc(C)c3sc4ccccc4c3c2=O)cc1 | / | / | / | 1 | -4
CCCN1C(=O)C(Cc2nc3ccccc3c(=O)n2CC)c2ccccc21 (stereo unspecified) | / | / | / | 0 | /
Cc1cc(/C=C2\SC(=Nc3ccc(F)cc3)NC2=O)c(C)n1-c1ccc(S(N)(=O)=O)cc1 | 38* | -2 | -6 | 2 | 0
CCCCN(C)CCCNC(=O)c1ccc2c(c1)N(CC)C(=O)c1ccccc1S2=O (stereo unspecified) | 70* | -4 | -19 | -1 | -32
Cn1nnc2cc(C(=O)Nc3ccccc3)ccc21 | 13 | -3 | -2 | 1 | 11
COc1ccccc1C(=O)Nc1cccc(C(=O)OCc2cc(=O)n3cc(C)sc3n2)c1 | / | / | / | 1 | 1
COc1cc(OC)c(C(=O)NCc2nc(-c3ccccc3)no2)cc1OC | / | / | / | 0 | 8
COCCSc1ccccc1C(=O)NCC1CCCO1 (stereo unspecified) | 34* | -1 | -9 | 0 | 2
O=C(Cc1ccccc1[N+](=O)[O-])NCc1ccc(Cl)cc1Cl | 33* | -1 | 7 | -3 | 6
COc1ccc(-c2ccc(-c3noc(-c4ccccc4)n3)c(OC)n2)cc1 | 31* | -2 | -12 | 1 | -7
O=C(NCC(c1cccs1)S(=O)(=O)c1cccs1)c1ccccc1 (stereo unspecified) | / | / | / | 0 | 9
COc1cccc(-c2nc(SCC(=O)NCC3CCCO3)c(-c3ccc(Cl)cc3)[nH]2)c1 (stereo unspecified) | / | / | / | 3 | -22
O=S(=O)(c1ccc(-n2cnnn2)cc1)N1CCN(c2cccc(C(F)(F)F)c2)CC1 | / | / | / | -1 | -4
O=C(CN1CCCCC1)N1CCc2ccccc21 | 11 | 1 | -10 | 0 | -21
O=C(CCCCCn1c(=S)[nH]c2ccc(N3CCOCC3)cc2c1=O)NCc1cccc(Cl)c1 | 0 | 8 | -3 | -1 | 39*
COc1cc2ccnc(Cc3cccc(OC)c3OC)c2cc1OC | -4 | 15 | 55* | 1 | 0
COc1ccccc1CC(NC(C)=O)C(=O)N1CCN(C(=O)c2cccs2)CC1 (stereo unspecified) | -6 | -2 | -7 | 7 | -10
Clc1ccc(CN2C3=NCCCN3c3ccccc32)cc1 | 3 | -10 | -6 | 1 | 6
O=[N+]([O-])c1cc(Cl)ccc1NCCNc1ncc(C(F)(F)F)cc1Cl | 36* | -6 | 8 | 0 | -11
SMILES | D2 antagonist | D2 ag-1 | D2 PAM-1 | D2 ag-2 | D2 PAM-2
COc1ccc(C(=O)Nc2ccc(O)c3ccccc23)cc1OC | / | ? | 82* | / | /
CCCN(CCC)C(=O)CSc1ncccc1C(=O)O | 3 | 0 | -17 | 38* | -19
Oc1ccc(/C=N/N2CCOCC2)c(O)c1O | / | ? | 54* | / | -3
O=C(COc1coc(CN2CCN(c3ccccc3F)CC2)cc1=O)Nc1ccccc1 | / | -3 | 0 | / | /
Cc1nn(C)c(C)c1S(=O)(=O)N1CCC(C(=O)NC2CCCCCC2)CC1 | 33* | 0 | -6 | 1 | 1
Cc1ccc(S(=O)(=O)N(C)/N=C/c2ccc(C(=O)O)cc2)cc1 | 30* | -4 | 2 | 0 | -3
Cc1cccc(CSCCNC(=O)CN(c2ccccc2)S(=O)(=O)N(C)C)c1 | / | / | / | 0 | 8
COc1cc(/C=C2\SC(N3CCc4ccccc4C3)=NC2=O)cc(OC)c1OC | 56* | -8 | -23 | 0 | -29
O=C(CCCOc1ccccc1)Nc1nc2ccccc2[nH]1 | -2 | -2 | -1 | 0 | 70*
Cc1ccc(/C=C\c2nccc3c2[nH]c2ccccc23)cc1 | 44* | -4 | -36 | -1 | -23
Cc1cc(Cl)ccc1NC(=O)CN1C(=O)COc2ccc(S(=O)(=O)Nc3ccccc3)cc21 | / | / | / | 1 | -5
COc1ccc(C(=O)Nc2nc(C)c(C(C)=O)s2)cc1S(=O)(=O)N1CCOCC1 | 30* | -2 | -2 | 1 | -11
Cc1ccc(NC(=O)C2CCN(c3ncnc4c3nc3n4CCCCC3)CC2)cc1Cl | -14 | 0 | -6 | 0 | -6
O=C(Nc1ccc(Cl)cc1)C1CCN(c2nc3ccccc3nc2C(F)(F)F)CC1 | / | / | / | 1 | -1
CCOCCCNC(=O)c1ccc2c(c1)N(CC)C(=O)c1ccccc1S2=O (stereo unspecified) | 17 | -7 | -31 | 1 | -28
O=C(NCCN1CCOCC1)c1cccc(Cl)c1 | 33* | -3 | -9 | 2 | -16
Cc1ccccc1C(=O)NCc1nnc(SCC(=O)N2CCN(c3ccccc3)CC2)n1C | 39* | -6 | -6 | -1 | 0
CCOc1ccc(C(=O)NCc2ccc3c(c2)CCN3C(=O)c2ccc(C)cc2)cc1OCC | / | / | / | -1 | -7
Fc1ccc2c(c1)Sc1ccc(Cl)cc1CC2N1CCN(CCC2OCCO2)CC1 (stereo unspecified) | / | -8 | -25 | / | /
CSc1nnc(CCNS(=O)(=O)c2ccccc2Br)n1C | 34* | -2 | -2 | 1 | -3
CCOc1ccc(NC(=O)CSc2oc(-c3ccco3)nc2S(=O)(=O)c2ccc(Cl)cc2)cc1 | / | / | / | 0 | 12
Cc1cccn2c(=O)cc(CSc3nnc(NC(=O)COc4ccccc4)s3)nc12 | / | / | / | 0 | 2
COc1cc(OC)cc(C(=O)N2CCC(N3CCCCCC3)CC2)c1 | 3 | -1 | -8 | -1 | 38*
COc1ccc2c(n1)Sc1nc3ccccc3nc1N2 | 49* | 4 | 2 | 92* | -5
CCCCOc1ccccc1N1CCN(CCCN2C(=O)C3CCCN3C2=O)CC1 (stereo unspecified) | 76* | -3 | 4 | 1 | -24
COc1ccc(C(C(=O)NC(C)(C)C)N(CCc2ccc(OC)c(OC)c2)C(=O)CCC(=O)Nc2cc(C)on2)cc1 (stereo unspecified) | 35* | -5 | -3 | 1 | /
